Reference: PubChem BioAssay

How the values were obtained:
[1] = system: Botulinum neurotoxin type F light chain protease (Clostridium botulinum); assay: Clostridium botulinum type F light chain protease inhibitors, microsphere substrate cleavage, validation (AID 588459); settings: multiplex microsphere protease substrate cleavage assay, flow cytometry; at 10 µM; active compounds read high
[2] = biological target: Botulinum neurotoxin type A (Clostridium botulinum) (UniProt P0DPI0); assay: BoNT/A light chain protease inhibitors, biochemical, multiplex microsphere flow cytometry, validation set (AID 588460); settings: at 10 µM, active compounds read high
[3] = biological target: Lethal factor (Bacillus anthracis) (UniProt P15917); assay: Bacillus anthracis lethal factor inhibition, microsphere flow cytometry protease assay, validation at 10 µM (AID 588461); settings: multiplex microsphere protease cleavage assay, active compounds read high

Measured: inhibition

COc1ccc(C2C(=O)c3ccccc3C2=O)cc1
inactive: [1] 0.5% | [2] -0.4% | [3] -3.8%

CC(C)C(=O)Nc1cccnc1
inactive: [1] -1.8% | [2] 0.9% | [3] -5.8%

COc1ccc(C(=O)Nc2cccnc2)cc1C(=O)Nc1cccnc1
inactive: [1] 2.9% | [2] 1.3% | [3] -0.7%

CC1(C)CC(CNCCC(c2ccc(F)cc2)c2ccco2)CCO1 (stereo not drawn)
inactive: [1] 0.9% | [2] -1.4% | [3] 3.4%

COC(=O)C1=C(C)N(C)C(=S)NC1c1ccc(Cl)cc1 (stereo not drawn)
inactive: [1] -0.7% | [2] -0.5% | [3] -4%

C/C=C(/C(=C/C)c1ccc(O)cc1)c1ccc(O)cc1
inactive: [1] -1.2% | [2] -0.3% | [3] 3.5%

COc1ccccc1NC(=O)N1CCc2[nH]c3ccc(Cl)cc3c2C1
inactive: [1] 6.8% | [2] 0.4% | [3] -0.7%

Clc1ccc(OCCCN2CCCCC2)c(Br)c1
inactive: [1] 1.8% | [2] 0.2% | [3] -3.7%

CC1CCN(CCOCCOc2ccccc2Br)CC1
inactive: [1] 1.2% | [2] 0.3% | [3] 3.9%

O=C(O)CCCNc1ccc(S(=O)(=O)Nc2ccccc2C(=O)O)cc1C(=O)O
inactive: [1] 1.6% | [2] 1.7% | [3] 10%

Cn1c(=O)[nH]c(=O)c2c1nc(NCc1ccco1)n2CCCc1ccccc1
inactive: [1] -0.8% | [2] -0.7% | [3] 0.5%

OC(CCN1CCCC1)(c1ccccc1)C1CCCCC1 (stereo not drawn)
inactive: [1] -0.8% | [2] -0.7% | [3] -2.2%

O=C(O)C[C@@H](O)C(=O)O
inactive: [1] 0.4% | [2] -0.4% | [3] -1.2%

COc1ccc(-c2cc3cc(OC)c(OC)cc3c(C)n2)cc1
inactive: [1] -3.3% | [2] 1.2% | [3] 4.5%

Cc1nc(N[C@@H](Cc2c[nH]c3ccccc23)C(=O)O)c2oc3ccccc3c2n1
inactive: [1] 1.3% | [2] -0.2% | [3] -6.5%

CC(=O)c1cccc2c(O)c(C3=Nc4ccccc4C3=O)[nH]c12
inactive: [1] -2.1% | [2] 0.6% | [3] 6.7%

COc1ccc(NC2=C(Cl)C(=O)N(c3ccccc3)C2=O)c(OC)c1
inactive: [1] 3.7% | [2] 1% | [3] -0.3%

CC1=NN(C(=O)c2ccc(Br)cc2)C(O)(c2ccccc2)C1 (stereo not drawn)
inactive: [1] -2.9% | [2] -0.4% | [3] 4.5%

CCSc1nc(O)c(C2OC(=O)c3c2ccc(OC)c3OC)c(=O)n1CC (stereo not drawn)
inactive: [1] -0.7% | [2] 0.5% | [3] -2.4%

CNc1nc(Nc2ccccc2)nc(OCC(F)(F)F)n1
inactive: [1] 0.2% | [2] 0.2% | [3] -2.5%

O=C(O)c1cc(-c2ccc3c(c2)OCO3)nc2ccc(Br)cc12
inactive: [1] -1% | [2] 3% | [3] -2.6%

COc1ccc(N2C(=O)[C@@H]3Cc4ccccc4CN3C2=O)cc1
inactive: [1] 1.7% | [2] 0.4% | [3] -0.7%

O=C(O)CCCN1C(=O)NC2NC(=O)NC21 (stereo not drawn)
inactive: [1] 0.1% | [2] -0.8% | [3] 0.4%

CCOc1ccc(NC2OC(C)C(O)C(O)C2O)c([N+](=O)[O-])c1 (stereo not drawn)
inactive: [1] 3.1% | [2] -0.7% | [3] 11.5%

O=C(c1ccc(F)cc1)[C@@H]1[C@@H](C(=O)c2ccccc2)[C@@]2(C(=O)Nc3ccccc32)[C@H]2c3ccccc3C=CN12
inactive: [1] 4.8% | [2] 0.3% | [3] -3.6%

COc1cc2nc(-c3ccccc3)nc(N3CCCC3)c2cc1OC
inactive: [1] -1.8% | [2] -1.5% | [3] -4.3%
